The record followed here is PubChem BioAssay AID2685 (National Center for Advancing Translational Sciences (NCATS), 2010).

In all, about 320,000 compounds went through this assay and about 2,100 (0.66%) were called active. Roughly 53% stayed inconclusive and do not appear here. The call rests on the fitted dose curve; in most records, active means well fitted inhibition curve with a large enough effect in the signal ratio, with a control signal flat (not every such curve was filed as active); inconclusive means small, poorly fitted or top-dose-only effect, or effect the other way, or a change in a side signal; inactive means flat fitted curve, though single readings scatter; the % refers to the signal ratio. Only a selection was taken, and actives are over-represented in it overall.
Potency means the concentration at half of the fitted maximal effect.

The nature of this test: qHTS Assay for Lipid Storage Modulators in Drosophila S3 Cells.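 On cell number change: cells counted by Cell Tracker Red CMTPX staining in the red channel.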 On lipid storage change, negative = inhibition: on the % scale 0 is the no-effect control and ±100 the full control effect. The following applies: BODIPY lipid droplet fluorescence, 18-24 h, cells fed with added oleic acid; cell number change: measured here: cell count max response; series mostly up to 46.1 µM; lipid storage change, negative = inhibition: at the top concentration. In outline:
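Drosophila S3 cells loaded with oleic acid (400 uM, as added) and compounds at several concentrations; lipid droplets imaged by 488-nm laser-scanning cytometry, 500–530 nm intensity and object ratio to cell channel. Percent activity normalized to 20 uM Triacsin C.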
`COc1ccc(C2CC(=O)C3=C(C2)Nc2ccccc2N(C(=O)CCC(=O)O)C3c2ccc(F)cc2)cc1OC` (configuration not stated): the “lipid storage change, negative = inhibition” value was -11.3% (inactive) and the cell number change is -2.28%. Turning to `CC(NC(=O)C12CC3CC(CC(C3)C1)C2)C(=O)N/N=C/C1=C(N2CCOCC2)C(=C\c2cccc([N+](=O)[O-])c2)/CC1` (configuration not stated), the Potency is 13 µM (active) and the cell number change was 4.98%. Take `CC(C(=O)N1CCc2ccccc21)N1CCc2ccccc2C1` (configuration not stated): the “lipid storage change, negative = inhibition” value was -5.94% (inactive) and the cell number change was determined as -14.5%. Turning to `CCOC(=O)c1csc(NC(=O)c2cccs2)n1`, the Potency was 20.6 µM (active) and the cell number change was -11.6%. Regarding `CCOc1ccc(NS(=O)(=O)c2c(C)nc3sccn3c2=O)cc1`, the “lipid storage change, negative = inhibition” value is -7.04% (inactive) and the cell number change was -0.288%. For the molecule `CN(C(=O)COc1ccccc1)C1CCS(=O)(=O)C1` (configuration not stated), the “lipid storage change, negative = inhibition” value is -9.62% (inactive) and the cell number change came to -15.6%. As to `O=C(c1ccc2c(c1)OCO2)C1CCCN(Cc2cc(F)ccc2-n2cccn2)C1` (configuration not stated), the “lipid storage change, negative = inhibition” value was 17% (inactive) and the cell number change was 10%. In the case of `O=C(/C=C/c1ccc(F)cc1)N1CCN(c2ncccn2)CC1`, the “lipid storage change, negative = inhibition” value is -0.413% (inactive) and the cell number change was found to be 20.7%. `Cc1cc(C)cc(-n2c(C)cc(/C=N/NC(=O)c3ccncc3)c2C)c1`: the “lipid storage change, negative = inhibition” value is -9.31% (inactive) and the cell number change was determined as -4.41%. As to `Cc1nn(CCCC(=O)NCc2ccc(Cl)cc2)c(C)c1[N+](=O)[O-]`, the “lipid storage change, negative = inhibition” value is 4.65% (inactive). Turning to `CCCCC(=O)NC1(C(F)(F)F)C(=O)Nc2c1c(=O)n(C)c(=O)n2C` (configuration not stated), the Potency is 18.4 µM (active) and the cell number change was -5.38%. In the case of `CC(=O)N1CCc2cc(Br)cc(S(=O)(=O)NCCCN3CCCC(C)C3)c21` (configuration not stated), the “lipid storage change, negative = inhibition” value was 6.45% (inactive) and the cell number change is -1.7%. As for `CCN(CC(=O)Nc1c(F)cccc1F)C(=O)c1ccc(S(=O)(=O)N2CCCC2)cc1`, the “lipid storage change, negative = inhibition” value was 24.8% (inactive) and the cell number change is 23.3%. Take `Cc1nn(-c2ccccc2)c(C)c1-c1ccccc1O`: the Potency is 7.31 µM (active) and the cell number change is -20.1%. Turning to `O=[N+]([O-])c1cccc(S(=O)(=O)N/N=C/c2ccc(O)cc2)c1`, the “lipid storage change, negative = inhibition” value is -15% (inactive). For `Cc1nn(C)cc1-c1csc(N)n1`, the “lipid storage change, negative = inhibition” value was -5.77% (inactive) and the cell number change is 19%. Turning to `C/C(=N\NC(=O)CCC(=O)Nc1ccc(C)c(C)c1)C1CC1`, the Potency was 6.51 µM (active) and the cell number change came to 18.1%. Regarding `COc1ccc(C(=O)NC2CCCCCC2)cc1S(=O)(=O)Nc1ccc(Br)cc1`, the result was inactive and the cell number change is -11.3%. Turning to `COc1ccc(NC(=O)C2C3C=CC4(O3)C2C(=O)N(CCN2CCCCC2)C4C(=O)NC2CCCC(C)C2C)cc1` (configuration not stated), the Potency is 0.92 µM (active) and the cell number change amounted to 27%. With `CCCNC(=O)c1ccc(N2CCC3(CC2)CC(c2ccccc2)=NO3)c(NC(=O)c2ccco2)c1`, the Potency was 5.17 µM (active) and the cell number change was -21.9%. Consider `O=C(Nc1cc(S(=O)(=O)N2CCOCC2)ccc1O)c1ccco1`, for which the “lipid storage change, negative = inhibition” value was -7.19% (inactive) and the cell number change was -13.8%.

Consider `O=C(COC(=O)c1cc(S(=O)(=O)N2CCOCC2)ccc1O)NCC1CCCO1` (configuration not stated), for which the “lipid storage change, negative = inhibition” value was 19.7% (inactive) and the cell number change is -22.6%. Regarding `CS(=O)(=O)Nc1cccc(C2=NN(S(=O)(=O)c3ccccc3)C(c3ccco3)C2)c1` (configuration not stated), the “lipid storage change, negative = inhibition” value was 0.748% (inactive) and the cell number change is -5.75%. On to `CCC(C)Nc1nc2c(C)cccn2c(=O)c1C=Nc1ccc(OC)cc1` (configuration not stated), for which the molecule was classed as inactive.

On to `COCCOC(=O)/C(C#N)=C/c1cn(Cc2ccccc2)nc1-c1cccnc1`, for which the “lipid storage change, negative = inhibition” value was -14.1% (inactive) and the cell number change was -16.4%.

As to `COC(=O)C1(CCSC)NC(c2ccc(O)cc2)C2C(=O)N(c3ccc4c(c3)OCCO4)C(=O)C21` (configuration not stated), the “lipid storage change, negative = inhibition” value was 9.79% (inactive) and the cell number change is 9.07%. Take `CN1CCN(C(=O)CCn2c(=O)c3cccn3c3cccnc32)CC1`: the “lipid storage change, negative = inhibition” value was -18.5% (inactive) and the cell number change is 17.7%.

`Cn1c(=O)c2c(nc(SCc3ccccn3)n2C)n(C)c1=O`: the call was inactive and the cell number change was -19.6%. Take `CC1Cc2ccccc2N1C(=O)CNCCCN(C)C` (configuration not stated): the Potency is 20.6 µM (active) and the cell number change was determined as -0.87%.

As for `O=C(OCC(=O)N1CCOCC1)c1c(Cl)ccc(Cl)c1Cl`, the result was inactive. Consider `COc1ccc(/C=N/NC(=O)Cn2nc([N+](=O)[O-])cc2C)c(OC)c1OC`, for which the molecule was classed as inactive and the cell number change was determined as 15.6%. For `COc1ccc(NC(=O)CCN2CCCCCC2)cc1`, the “lipid storage change, negative = inhibition” value is -1.99% (inactive) and the cell number change was -0.671%.

Consider `Cc1onc(-c2ccccc2)c1-c1ccnn1C(=O)NC(C)C`, for which the “lipid storage change, negative = inhibition” value was -0.97% (inactive) and the cell number change amounted to 15.2%.

In the case of `Cc1ccc(NS(=O)(=O)c2ccc3c(c2)oc(=O)n3C)cc1C`, the “lipid storage change, negative = inhibition” value was 4.4% (inactive) and the cell number change was 5.19%. In the case of `O=[N+]([O-])c1ccc2c3n([n+]([O-])c2c1)CCN=C3c1ccc(Cl)cc1`, the “lipid storage change, negative = inhibition” value was 8.37% (inactive) and the cell number change was 12.6%. In the case of `O=C(Nc1ccccc1C(=O)NC1CC1)c1ccccc1`, the “lipid storage change, negative = inhibition” value was 3.91% (inactive) and the cell number change was found to be 10.8%. Regarding `c1ccc(C[C@H]2CNCCN2CCc2cccc3ccccc23)cc1`, the outcome was inactive and the cell number change was determined as -0.264%.

For `O=C(NN=C1C2CC3CC1CC(Cl)(C3)C2)c1ccccn1`, the “lipid storage change, negative = inhibition” value is 8.32% (inactive) and the cell number change was 10.9%. With `CCOC(=O)CSc1ccc(S(=O)(=O)N(C)C2CCCCC2)cc1[N+](=O)[O-]`, the Potency was 25.9 µM (active) and the cell number change was -12.4%. `CCOc1ccc(NC(=O)C2CCN(S(=O)(=O)c3ccc4c(c3)NC(=O)C(C)S4)CC2)cc1` (configuration not stated): the Potency was 1.03 µM (active). With `CCOC(=O)C(=CNc1ccc(S(N)(=O)=O)cc1)C(=O)OCC`, the “lipid storage change, negative = inhibition” value was -10.1% (inactive) and the cell number change turned out to be -11.4%. For the molecule `O=C(N/N=C/c1cccc2ccccc12)c1ccncc1`, the “lipid storage change, negative = inhibition” value is 1.15% (inactive) and the cell number change is 0.153%.

With `COc1cc2ccccc2cc1C(=O)NC(=S)Nc1cc(C(=O)O)ccc1C`, the call was inactive and the cell number change is -26.2%. In the case of `CCc1c(C)nc(N)n2c(SCC(=O)N3CCN(c4ccccc4F)CC3)nnc12`, the “lipid storage change, negative = inhibition” value is 0.324% (inactive) and the cell number change amounted to -1.8%. With `CSc1nnc(C)c(=O)n1COC(=O)COc1ccc(F)cc1`, the “lipid storage change, negative = inhibition” value is -4.54% (inactive). For `O=C(N/N=C/c1ccc([N+](=O)[O-])cc1)c1ccc2nc[nH]c2c1`, the “lipid storage change, negative = inhibition” value was 6.51% (inactive) and the cell number change was -15.6%. On to `Cc1c(C(=O)N2CCCCCC2)c(S(=O)(=O)Nc2cccc(F)c2)c(C)n1C`, for which the call was inactive. On to `COC(=O)c1cc(NC(=O)CN2CCN(C(C)=O)CC2)cc(C(=O)OC)c1`, for which the “lipid storage change, negative = inhibition” value was -5.4% (inactive) and the cell number change is 15.4%. As to `COc1ccc(-c2noc(C3CCCN(C(=O)c4ccc(C)cc4)C3)n2)cc1` (configuration not stated), the “lipid storage change, negative = inhibition” value was 4.74% (inactive) and the cell number change is 10.5%.

In the case of `CC(C)(C)OC(=O)N1CCC(C(=O)O)CC1`, the “lipid storage change, negative = inhibition” value is 3.97% (inactive) and the cell number change was 14%. Turning to `CCC(Sc1nc(C)cc(=O)[nH]1)C(=O)Nc1nc2c(s1)CCCC2` (configuration not stated), the Potency is 14.6 µM (active) and the cell number change amounted to -8.37%.

In the case of `CCCC(=O)Nc1ccc(C(=O)N/N=C/c2ccc([N+](=O)[O-])o2)cc1`, the Potency was 14.6 µM (active) and the cell number change was -15.2%.
